Molecular target: GABARAPL2, P60520
Test: median log2 fold change of GCK-ALFA target abundance (FLAG IP / Myc IP barcode read proportion) (log2 ratio); each designed protein is fused to an ALFA-tag nanobody in HEK293 cells to bring the named protein to FLAG-tagged glucokinase (GCK); Myc marks an untargeted standard; higher = target protein stabilised (more abundant)
Conditions: target protein: 3xFLAG-MCP-GCK-ALFA reporter; HEK293 landing pad (RPLP)
Procedure, shortened: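 Binders fused to an ALFA nanobody were recombined as a library into HEK293 landing-pad cells, which were induced with 2 μg mL^−1 doxycycline and then transfected to express a FLAG-tagged target and a Myc-tagged standard. After 48 h, circular RNA barcodes recovered by anti-FLAG and anti-Myc immunoprecipitation of lysates were reverse transcribed, amplified and sequenced. Each binder's target abundance is the median log2 ratio of FLAG to Myc barcode read proportions, from barcodes present at ≥10^−7 in both replicates, binders carrying ≥3 barcodes per replicate, a 10^−6 pseudocount and pooled replicates.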

GABARAPL2, P60520, sequence (P60520 whole entry, the tested form may be a part): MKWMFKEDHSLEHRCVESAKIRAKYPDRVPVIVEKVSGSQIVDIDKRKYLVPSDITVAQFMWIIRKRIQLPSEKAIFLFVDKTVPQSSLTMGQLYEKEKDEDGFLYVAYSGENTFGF

B1: GBRAPL2_54_7376 (protein)
chain: MKKVEIEIDYIVEGDPAELARVEAVLKKELAEMEKTLKSKFNAKTTVSSEVEDGVLTTTVTVITDESHVDEVIDLALETAERVSAETGVKVSVVIGIKEL
Q: B1 was tested. Which “median log2 fold change” value did it give?
A: -0.212

B2: GBRAPL2_54_7377 (protein)
chain: MKKVEITIDYIVEGDEEELKRVREVLEKELEKMEKELKEKFNAKTEVSVEVEDGVLTVTVDVIVDEKDVDKVIDLALKTAEEVSKKTGVKVNVVIGIKEL
Q: With B2 as the binder, how does the “median log2 fold change” value read?
A: -0.193

B3: GBRAPL2_63_7404 (protein)
chain: SSAEKVLKTLLEYATLDLDTAERLEEALESNASEEELREALVEAIKDIRPDLTEEEAERVADLLIELAKQSEELLKEAVRDLDTLENDEFLKRLEELVAA
Q: How did the “median log2 fold change” value turn out when B3 was run?
A: 0.0151

B4: GBRAPL2_54_7389 (protein)
chain: MKMIEIVIDYIAEGDDEELDKVEEVLLELLEEFKKELKEKYGATVEVSVEREDGVLTVTVTVIVKEEDVDDVIDLADKVAKEVEAKTGVKVSLVIGIKEL
Q: For B4, which “median log2 fold change” value is on record?
A: -0.265

B5: GBRAPL2_54_7375 (protein)
chain: MKKVEIEIDYIVEGNEEELKKVREVLKKELEKMKKELEEKFNATVEVSEEYENGVLTVTVKVIVDEEHVDEVIDLALETAERVSKETGVKVNVVIGIKEL
Q: For B5, which “median log2 fold change” value is on record?
A: -0.389

B6: GBRAPL2_63_7402 (protein)
chain: SAVERVLRTLLEHAVLDLDTAERLEKALESNLSDEELFKTLVEAIKDINPELTEEEAERVARLLIALAEQSEALLVEAVRQLSTLENEEFLALLEALVAA
Q: Which “median log2 fold change” value does the source give for B6 here?
A: 0.0388

B7: GBRAPL2_54_7386 (protein)
chain: MKKVNITIDFVAEGDPETLAKVEEVAEKEIEKMEEELKEKYGAETERSVEREDGVLTVTVDVTVPEEAVDDVIDLALETAERISKETGVKVSVVIGAEEL
Q: How did the “median log2 fold change” value turn out when B7 was run?
A: -0.458

B8: GBRAPL2_63_7405 (protein)
chain: MTAKKVLEALLRHAILPLDTAERLDEALENEEDEEKLRETLVEAILDIRPELTPEEAEYVAEKLLALAEQSEERLAEAVRALTTLSKEEFLARLDELVAE
Q: For B8, which “median log2 fold change” value is on record?
A: -0.247

B9: GBRAPL2_54_7390 (protein)
chain: LVEVELILIVSGELPEEEIERIEELLKEKTEELLKKHSDKIEKILRFEREREDGVVLISVELLVKEEYKEEVIDELIKIAEEIREESGVEIKSVIAESSD
Q: Which “median log2 fold change” value does the source give for B9 here?
A: -0.0228

B10: GBRAPL2_54_7381 (protein)
chain: AKKVEIVADFIVEGTPEELAKVEKVATELSKKLAEELAAKYGATSTLSFEREDGVLLLTVTIVTDESAVDDVLDRLEELRDEIEKRTGVKVNLVIGIKEL
Q: B10 was tested. Which “median log2 fold change” value did it give?
A: -0.18

B11: GBRAPL2_63_7391 (protein)
chain: SLADKTAALLSRLGAVPLELAEAWEAAAAALTDVAAFAEAAAAAAAAINPRIDAERQAILEEAIRRALTEDDPLAVEIVSAIINNEPDEEIRALWKKLLA
Q: For B11, which “median log2 fold change” value is on record?
A: 0.206

B12: GBRAPL2_63_7399 (protein)
chain: SAAKKALEALLEHAILDLDTAERLDKALENEKDEEKLRKALVEAILDINPEATEEEAERMADLLLELAKKSEAALKEAVRALSTMDLPEALAFLEALVAA
Q: Which “median log2 fold change” value does the source give for B12 here?
A: -0.0717

B13: GBRAPL2_63_7397 (protein)
chain: MTAKKVLEIILREAILDLETAEKLEEALKNEKTEEALREALVEAILDMRPDLTEEEAEEIVDLLLELQKKSEELAREGVRALSTLDNEEALAYLKELVAK
Q: Which “median log2 fold change” value does the source give for B13 here?
A: 0.0233

B14: GBRAPL2_63_7395 (protein)
chain: SAAARVLRALLEHAIVDLETAERIEEALATEKSAEALRETLVAALLDMIPELTEEEARELAAALEALARRSPELLREALRALQTLSLEEARARLAALLAA
Q: Which “median log2 fold change” value does the source give for B14 here?
A: 0.00583

B15: GBRAPL2_63_7401 (protein)
chain: SSVEKVLKTLLEYAVLDLDTAEKIDKALENNESDEELFKTLVEAIKDIRPDLTEEEAEEIAKLLIELAKKSEELLKEAVRKLDTMENEEFIKYLKELVEK
Q: Which “median log2 fold change” value does the source give for B15 here?
A: 0.131

B16: GBRAPL2_63_7394 (protein)
chain: SAARKVLEALLEHAIIDLETAERLEKALEEAKSEEELRKTLVEALLDMIPELTEEEAEELADMLIELAKKSEELLKEAILALQTLSKEEALAKLKALVAE
Q: B16 was tested. Which “median log2 fold change” value did it give?
A: 0.071

B17: GBRAPL2_63_7396 (protein)
chain: MIAKKVLEILLREAILDLETAEELEKALEEEKTEEELRKALVKAILDLNPDLTEEEAEEIVELLLELAKKSEELARKAVRALSTLDNEEAFAFIKKLVAE
Q: With B17 as the binder, how does the “median log2 fold change” value read?
A: 0.0814

B18: GBRAPL2_54_7382 (protein)
chain: AKKVRITIEFIVEGNEEELEKVKKVAKELSEELAKELKEKYGATSSISFEEENGVLTITIDVITDESAVDDVIDRALELKEEIEKKTGLKVSVVIGIEYL
Q: How did the “median log2 fold change” value turn out when B18 was run?
A: 0.121

B19: GBRAPL2_54_7373 (protein)
chain: MTKVLIEATFIAEGTPEELAEVRKVALEELEKLKKELKEKFGAESKISSEEEDGVLSVTVEITTEKENLDEVLDLLEETRERIAERTGRPVSLVIGIKEL
Q: B19 was tested. Which “median log2 fold change” value did it give?
A: 0.0324

B20: GBRAPL2_63_7392 (protein)
chain: SLLDKVLKLLSRLGPVPLDLAERFEELAEELSDEEELAKAIAEAVQEDNPHIDEERRKILEEAILKALTEDSEIAIKIASAIINGAPMEEIEKLLEELKK
Q: For B20, which “median log2 fold change” value is on record?
A: 0.0699

B21: GBRAPL2_54_7379 (protein)
chain: MKIVEVEITYLATGNEEELKKVEEVAKKKVEEFKKELEEKYGAKTTTSVEIEDGVLSYTVTVITKEENLDEVIDKALEMAKEIEKETGVKVSVVIGTKEL
Q: For B21, which “median log2 fold change” value is on record?
A: -0.192

B22: GBRAPL2_63_7393 (protein)
chain: STWARVLRLILEHATIDLETAERLEAALESNASDEELFATLVEALQDIRPELTPEQARDIAAKLARLAERSEALAAEAVRRLDTMSLEEFLAHLDALVAA
Q: With B22 as the binder, how does the “median log2 fold change” value read?
A: 0.216

B23: GBRAPL2_54_7388 (protein)
chain: MKKIRITVDFIAEGNDEELAKVEKVLLEELEKFKKELKEKFNAKTEISVERENGVLTITVDVITEEKDVDEVIDLADEVAKEVEKKTGVKVSVVIGIEEL
Q: B23 was tested. Which “median log2 fold change” value did it give?
A: -0.363

B24: GBRAPL2_63_7398 (protein)
chain: MLAKKVLEALLENAILPLDLAEELEKALETLKTEEELRETLVKAILELNPELTEEEAEEIVDLLIELAKKSEELLKEGVRALSTLDNETAKEYLKKLVAE
Q: B24 was tested. Which “median log2 fold change” value did it give?
A: 0.0619

B25: GBRAPL2_54_7387 (protein)
chain: MKIIEIEIDYIAEGDDETLDKVEKVALEEIEKLKKELKEKYGAETEIEVEREDGVLSVTVTVITKEENVDEVIDLAEETAKEISEKTGIKVSVVIGLKEL
Q: With B25 as the binder, how does the “median log2 fold change” value read?
A: -0.429

B26: GBRAPL2_63_7403 (protein)
chain: SEVEKVLKAILEYATLDLDTAERIDKALESNLSEEELFEVLVETIKDINPELTDEEAEKIAELLIELAKQSEEKLKEAVRKLQTMENEEFIAYLEELVKE
Q: With B26 as the binder, how does the “median log2 fold change” value read?
A: -0.012

B27: GBRAPL2_54_7380 (protein)
chain: MKKVLITGEFIVEGDEESLEKVKKVAEEKSKELSEELKKKYGAESTISFEEEDGVLYITIDIITDEEAVDDVIDKLEELKKEIEKETGLKVSLVIGIEYL
Q: How did the “median log2 fold change” value turn out when B27 was run?
A: 0.0537

B28: GBRAPL2_63_7400 (protein)
chain: SAAKKALEALLEHAILDLETAERLEKALEEETDEEKLYEALVEAILDLNPEATREQAEEIADLLIELAKQSEAALKAAVRALSTVPLEEALAFLRAAVAA
Q: Which “median log2 fold change” value does the source give for B28 here?
A: -0.0605

B29: GBRAPL2_54_7378 (protein)
chain: MKIVEVEVDYIAQGNDEELEKVEKVAKEELAKLTEELAKKYGAKTTTSVEREDGVLSVTLTVIVKESDLDAVIDLALETAKRIEEKTGVKVSVVIGTKEL
Q: With B29 as the binder, how does the “median log2 fold change” value read?
A: -0.111

B30: GBRAPL2_54_7374 (protein)
chain: MKKVEITIDYVVEGNEEELEKVEKVLKKELEELKKKLESEFNAKTKISVERENGVLTIEVDVITDEKDVDKVIDLALETAKKVSEKTGVKVSVVIGIKEL
Q: How did the “median log2 fold change” value turn out when B30 was run?
A: -0.179

B31: GBRAPL2_54_7383 (protein)
chain: AKKIEIEIDYIVEGDKESLEKVKKVFTELSKKMAEELKEKYGAETKIEFEEENGVLTGTITVITDESHVDEVIDRALELKKEIEKKTGLKVNVVIGIKEL
Q: For B31, which “median log2 fold change” value is on record?
A: -0.128

B32: GBRAPL2_54_7385 (protein)
chain: MTKVLVEIDFLVEGDEEELAEVEKVLLEEIEKMKKELKEKYGAEVTVEVEREDGRLLVTVTVLTPKEAVDDVIDLAEKMRDEVEAKTGVKVHVVIGIEEL
Q: B32 was tested. Which “median log2 fold change” value did it give?
A: 0.154
